Laboratory results taken from the supplement of paper PMC6555819.

Legend:
Test in all cases: PBM binding z-score (relative to random genomic background probes); higher = stronger binding; sequences stand for … in GC…GCGATTGACAGCGTAGAATGAAGG
[1] = tested on: FXR:RXRa (NR concentration 270 nM, RXRa partner concentration 90 nM)
How it was run: (§1)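 Scanned fluorescence from custom Agilent 4×180K protein-binding microarrays was regression-normalized. Binding z-scores use random background probes as reference. Ligand-free nuclear receptor dimers were incubated on the arrays for 1 h and detected with antibodies against each partner (one per run).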

[2] = tested on: LXRa:RXRa (NR concentration 270 nM, RXRa partner concentration 90 nM)
How it was run: as §1

[3] = tested on: LXRa homodimer (NR concentration 270 nM)
How it was run: as §1

[4] = tested on: LXRb:RXRa (NR concentration 270 nM, RXRa partner concentration 90 nM)
How it was run: as §1

[5] = tested on: LXRb homodimer (NR concentration 270 nM)
How it was run: as §1

[6] = tested on: PPARa:RXRa (NR concentration 270 nM, RXRa partner concentration 90 nM)
How it was run: as §1

[7] = tested on: PPARg:RXRa (NR concentration 180 nM, RXRa partner concentration 90 nM)
How it was run: as §1

[8] = tested on: PPARg:RXRa 270nM:90nM, anti-RXR (NR concentration 270 nM, RXRa partner concentration 90 nM)
How it was run: as §1

[9] = tested on: PPARg:RXRa 30nM:10nM, anti-RXR (NR concentration 30 nM, RXRa partner concentration 10 nM)
How it was run: as §1

[10] = tested on: PPARg:RXRa 90nM:30nM, anti-RXR (NR concentration 90 nM, RXRa partner concentration 30 nM)
How it was run: as §1

Sequence	PBM binding z-score [1]	PBM binding z-score [2]	PBM binding z-score [3]	PBM binding z-score [4]	PBM binding z-score [5]	PBM binding z-score [6]	PBM binding z-score [7]	PBM binding z-score [8]	PBM binding z-score [9]	PBM binding z-score [10]
ATCGCAAGGTCGTGAGGTGAGTATACAGAAAGGC	2.59	1.9	-0.0908	1.6	-0.382	3.36	1.49	1.84	0.321	0.863
CCTACTGGGCCACGAAAGCTCATTGATTCAGTGA	-0.608	-0.413	-0.683	-1	-0.95	-0.132	1.08	1.15	-0.145	0.162
ATTCCAAGGTGATCGTGAGGTCGTTGATACTAAC	2.16	1.56	0.734	1.23	0.167	1.52	0.194	0.382	0.172	0.122
AATACAGGGTCATCGTAGACCAGAGTACGCACAG	7.48	5.86	2.19	4.4	1.2	5.84	6.79	6.17	2.73	4.84
GGAACGAGGGCAAAGTTGATCGCATCTGTCGACG	1.11	0.829	-0.561	0.545	-0.311	3.82	6.68	6.95	5.94	7.29
TCTAGTTGGTCACGGAGGTCACCCACGACGGGTA	3.16	3.23	2.36	2.91	0.635	3.67	3.23	4.07	3.3	3.64
CAGCCTAGGTCAGGGCCAATATAGGAGGAACGTT	1.73	0.833	-0.284	0.824	-1.05	2.05	1.37	1.22	0.246	0.449
TCTATTAGTTGATTAGGGCAGCCGAAACAGCGGA	0.608	0.627	0.0696	0.52	0.663	1.01	0.0121	1.92	3.66	2.93
AGAATGAGGTGATTAAGATCAGGGAATTGCGGTC	-0.0476	-0.338	-0.29	-0.384	-0.427	0.785	0.618	0.415	-0.0538	0.0296
TAGCCTAGGTCATTCAGGGGCCAGTCTAGAAAGC	4.72	3.65	0.514	2.84	0.819	3.29	1.75	2.25	-0.0756	1.15
CCGGGTAGGTTATGGGGCATTCAGGCAACGGTGA	0.235	0.484	0.0736	0.904	-0.348	1.54	2.18	3.16	0.788	2.58
CTTCCAAGGTCAAGGTCAGTGAAAGAGACTCGAA	7.44	6.06	1.86	4.85	1.61	6.31	6.43	6.37	3.11	5.13
CGTCCAAGGTCAATGCTGGGTCAGTGAAAGCATT	6.49	4.95	0.942	3.75	0.628	5.14	3.82	4.53	1.09	3.07
GCTTGTCGATCAAGGTTAAGAAAGACTAAGCTAA	0.467	0.896	-0.687	0.589	-0.963	1.17	-0.154	0.57	0.0048	0.112
GCGACTTGGGCATCAGCAGGTTACCATAACTTAA	-0.439	-0.445	-0.567	-0.214	-0.905	-0.0723	0.0729	-0.529	-0.585	-0.893
ACTAGCAGGCCAAGGGTTACTCAAGATTAGTCCG	0.239	2.23	-0.412	0.935	-0.494	2.61	4.88	5.61	4.58	5.71
TATAGTTGGTCAAAGGTCACACACTCGAAATGCG	5.81	6.08	3.62	5.5	2.11	6.7	11.4	9.75	9.43	10.9
TAGCCTACGTCAGATCGGGCCAGTATACGCTATA	-0.48	-0.971	-0.851	-1.01	-0.669	-0.78	0.214	-0.86	-0.34	-0.771
CGAACTAGGTCAACCAGGACAGTGAATACATTGA	4.29	2.78	0.571	2.31	0.00788	4.98	8.21	6.58	4.17	5.96
AGCATGAGGTTATACGTAGATCAGGGAAGAAAGT	1.93	1.8	0.246	1.47	0.257	2.43	0.933	0.729	0.259	0.586
CGAACGAGGGCATGGGTTGATAGCAAATGCCGAT	0.548	0.397	-0.228	0.329	-0.69	2.01	3.1	3.6	1.43	3.25
CCTACTGAGCCAAAAAGGTCATTGATGCCGATAA	3.37	4.28	3.65	4.29	1.17	4.37	1.31	2.81	0.896	1.99

Sequence	PBM binding z-score [1]	PBM binding z-score [2]	PBM binding z-score [3]	PBM binding z-score [4]	PBM binding z-score [5]	PBM binding z-score [6]	PBM binding z-score [7]	PBM binding z-score [8]	PBM binding z-score [9]	PBM binding z-score [10]
CAGCCTAGGTCAGGGCCAGCATAGGAGGAACGTT	1.52	0.758	-0.392	0.314	-1.18	1.98	0.816	1.02	-0.543	0.19
CTCGAAAGGTCGTGCTCAGGTGAGTAGACCAAAC	5.65	3.86	-0.195	3.08	0.0468	4.81	2.71	3.96	0.899	2.88
TCATATAGGTAAATGCTAGGTAAAAGTCCGATCT	1.25	1.02	0.456	0.888	0.06	1.36	0.914	2.29	3.89	2.93
GCTATTAGTTGAAAGGGCAATCGAATGATTCTCG	0.568	0.562	0.189	0.633	-0.254	2.34	2.44	4.24	2.01	4.26
GCAGACAGGTGAGACGCAGGTAACTCAGGGTGGC	-0.153	-0.129	-0.774	-0.355	-1.18	0.164	0.374	-0.0915	-0.758	-0.532
ACTAGTTGGTCAGCTGAGATCACACACAATTCGG	-0.123	-0.166	-0.172	0.118	0.186	-0.138	0.977	0.171	0.202	0.195
GCTAGCAGGCCATTTGGGTCACTGAATGACGGGC	-0.0182	-0.185	-0.885	-0.0353	-0.763	1.33	0.576	0.447	-0.489	-0.116
TTACCAAGGTGAAGGGTCGTTGATGCACGCCTTG	1.88	1.13	-0.449	1.03	-0.693	3.65	6.01	6.42	4.63	6.33
TAGCCTAGGTCATTCAGGGGCCAGTTTAGAAAGC	4.19	3.81	1	3.32	0.887	3.8	1.98	2.15	0.497	1.59
CAAATTAGGTCAAGGTCAAAGTCGGTTTGTGCCA	6.89	5.96	4.73	4.86	2.29	6.17	9.22	8.16	6.73	8.31
CCTTACGGGTCAAGGTTATAGCGCGGGTGGTACG	5.55	3.66	0.129	2.75	0.134	5.04	4.54	4.41	1.73	3.35
TCGCGTAGGTTAGGGGCATTCAGAATGGCGTCGA	0.432	0.41	-0.522	0.996	0.176	1.04	-0.162	1.01	1.38	1.41
GCTAGTTGGTCAGTAAAAGGTCACACACCGGTCG	3.43	4.13	4.61	3.79	0.823	4.31	3.03	4.23	2.21	4.37
AGTCAAAGTTCATCTAAGTAACGTAAGATATGCT	6.46	5.91	4.97	3.59	1.65	4.76	6.53	6.27	3.47	5.55
ATCTCTAGGTAAGGCTCAGTTCAGTGAAGAACGC	0.198	0.107	0.412	0.0703	0.35	0.125	0.0741	0.513	0.188	0.48
CTCGAAAGGTCGTGCTCAGGTAAGTATACCAAAC	5.43	4.11	0.35	3.55	0.134	5.08	2.41	4.23	1.01	2.94
CCAGACAGGTGAGAAGGTAACTCACCCTCGATTA	-0.00684	0.259	-0.0683	0.491	-0.394	1.09	0.731	0.509	-0.0353	-0.0765
ATATGTAGCTTATCGGGTCATTCAGTTTGCGCAT	2.02	2.21	1.13	2.2	1.08	2.5	0.837	0.994	0.318	0.857
CCTACTGGGCCACGGAAGGTCATTGATTCAGTGA	1.94	2.96	2.27	2.25	-0.194	3.5	3.4	3.37	1.05	2.35
TCATATAGGTAAAAGGTGAATGTCGGTGTGGTAA	1.81	1.79	0.481	1.93	0.156	5.2	8.83	8.55	8.35	9.06
GCGGACAGGTGAAACGCAGGTAACTCAGGGTGGC	-0.363	-0.0756	-0.541	-0.243	-1.43	0.799	0.338	-0.205	-1.01	-0.756
TCTTGTAGATCAAGCAGGCTAAGAAAGCCTGAGT	-0.142	-0.307	-0.525	-0.376	-0.474	0.113	-0.409	0.913	2.4	1.59
